KDM5B inh = Primary screen for KDM5B Histone Demethylases FDH-coupled qHTS | AID 1347165, 2019 | Potency, µM (titrated, usually from 57.7 µM), usual class: inhibitors | KDM5B demethylase, FDH-coupled NADH fluorescence (FDH is formaldehyde dehydrogenase) | 220,000 tested, 2.6% active | Lysine-specific demethylase 5B (Homo sapiens), Q9UGL1; active means well fitted inhibition curve with a large enough effect; further: 0% is about no effect; nearly all actives have a fitted effect of over 70% in size
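Here, H3K4me3 peptide (12.5 µM in substrate mix) is demethylated by KDM5BΔAP, 200 nM final, after 10 min compound exposure. Formaldehyde product is coupled through FDH (0.25 U/mL in mix) to NADH fluorescence; 30-min ΔRFU feeds dose-response curves.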
* marks the source's active call; other numbers are inactive results; i = inactive. The sample as a whole holds a higher share of hits than the screen did. Potency means the concentration at half of the fitted maximal effect.

SMILES | KDM5B inh
Cc1nn2c(c1-c1ccccc1-c1ccccc1)N(C(=O)Cc1ccc3c(c1)OCO3)CCC2 | i
CCC(C)(C)c1nnc(NC(=O)Cc2ccccc2)s1 | i
COc1ccc(CN2CCOC(c3cccnc3)C2)cc1Cn1cccn1 (stereo not drawn) | i
COc1ccc(Nc2ncc(-c3ccccc3OC)c3c2OCC3)cn1 | 35µM*
O=[N+]([O-])c1cccc2ccc(/C=C/c3cccc(F)c3)nc12 | i
COc1ccc(C2Cn3nnc(-c4nc(-c5ccccc5OC)no4)c3CO2)cc1 (stereo not drawn) | 28µM*
CCC(CC)C(=O)N[C@H]1CCN2C(=O)c3cc(-c4cc(Cl)ccc4OC)ccc3NC(=O)[C@@H]2C1 | i
O=C(c1cc(-c2ccccc2)n[nH]1)N1CCC2(CC1)N=C(c1ccccc1)NO2 | i
Cc1ccc2c(c1)C1CC(c3ccccc3Cl)=NN1C1(CCN(S(C)(=O)=O)CC1)O2 (stereo not drawn) | i
O[C@H]1[C@H](NCc2cnc3ccccc3c2)[C@@H](c2ccc(N3CCOCC3)nc2)C[C@H]1O | i
CCN(CC(=O)NC)S(=O)(=O)N1CCC(C)CC1 | i
O=C1NCc2ccccc2CC12CCN(Cc1ccc(-c3ccccc3)cc1)CC2 | i
CCc1ccc(/C=C(/C#N)C(=O)c2c(C)[nH]c3ccccc23)cc1 | i
Cc1ccc(C)c(C(=O)c2sc(Nc3ccc(F)cc3)nc2N)c1 | i
CCn1nc(C(=O)NCc2cccs2)c2ccccc2c1=O | i
Cc1ccc(-c2nc(C3CC(=O)N(c4ccc(Cl)cc4)C3)no2)c(C)c1 (stereo not drawn) | i
CCCc1nnc(C[C@@H]2C[C@@H](C(C)C)[C@H](CO)C=C2C)o1 | i
Cc1ccc(C(=O)NCCOc2nonc2C)cc1N1CCNC1=O | i
Fc1ccccc1CN1CCCN(Cc2cn(-c3ccccc3)nn2)CC1 | i
CC1(C)Cc2cccc(OCc3ccc(C(=O)NCc4ccccc4)cc3)c2O1 | i
O=C(c1ccc(-c2ccc(N3CCSCC3)nc2)cc1)N1CCOCC1 | 22µM*
CN(C)C(=O)c1ccc2c(c1)NC(C)(COc1ccc3[nH]ccc3c1)CO2 (stereo not drawn) | i
Cc1cc(=O)n(CC(=O)Nc2ccccc2C)c(-c2ccccc2)n1 | i
CC(Sc1c(Cl)cccc1Cl)C(=O)NCCC1=CCCCC1 (stereo not drawn) | i
N#CCCN(CCC#N)C(=O)COc1cc(Cl)ccc1C(N)=O | i
SMILES | KDM5B inh
Cc1cc(C)c(CNC(=O)c2cc(-c3ccc(CO)cc3)cc3c2OCCN3C)c(=O)[nH]1 | 32µM*
Cc1cccc(C(=O)NC(c2cccnc2)c2cc(C)ccc2C)c1 (stereo not drawn) | i
Cc1ccc(F)c(Nc2ncncc2-c2nc(-c3ccccc3)no2)c1 | i
CC(=O)Nc1ccc(NC(=O)Cn2cccc2-c2nc(-c3ccc(F)cc3)no2)cc1 | i
Cn1cc(C(=O)N2CC(Oc3ccc(-c4nc(-c5ccccc5)no4)cc3)C2)cn1 | i
O=[N+]([O-])c1cccc(N/N=C/c2ccc3ncccc3c2)c1 | i
O=C(NCC(F)F)C1CCCN(c2nc3ncccc3o2)C1 (stereo not drawn) | 28µM*
O=C(NCCc1cccnc1)c1ccc(C(F)(F)F)cc1 | i
O=C(NCc1nncn1CCc1ccccc1)C1NCCc2[nH]cnc21 (stereo not drawn) | i
Cc1ccc(CNC(=O)N2CCC(Oc3ccccc3-c3nc(C)no3)C2)cc1 (stereo not drawn) | i
Cc1ccccc1-c1cc(C(=O)NCc2cnn(C)c2)c2c(c1)N(C)CCO2 | 32µM*
CN(C)c1ccc2ncc(Nc3ccccc3Cl)n2n1 | 35µM*
CCNc1cc(C)nc(Nc2ccc(NS(=O)(=O)c3ccc(Cl)cc3)cc2)n1 | i
OCC1(CCOc2ccccc2)CCN(c2nnnn2-c2ccccc2)CC1 | i
CC(C)C(=O)N[C@H]1[C@H](O)[C@H](O)C[C@@H]1c1cccnc1 | i
N#Cc1cccc(CN2CCN(c3oc(C4CC4)nc3C#N)CC2)c1 | i
O=C(NC1CCS(=O)(=O)C1)C1CCN(c2cnn(Cc3ccccc3)c(=O)c2)C1 (stereo not drawn) | i
Cc1noc(-c2cn(C3CCCN(C(=O)c4ccc(C)c(C)c4)C3)nn2)n1 (stereo not drawn) | i
O=C(c1ccccc1-c1ccccc1F)N1CCCC(CO)(Cc2ccccc2F)C1 (stereo not drawn) | i
COC(=O)CSc1ncn(-c2nc(NC(C)C)nc(N(C)C)n2)n1 | i
O=C(NCc1ccc(Cl)cc1)C1CC(=O)N(c2n[nH]c3cccc(F)c23)C1 (stereo not drawn) | 20µM*
Cn1nc(C(=O)OCCOc2ccccc2)c2ccccc2c1=O | i
COc1ccc(NC(=O)CN2C(=O)C(c3ccccc3)=NC23CCCCC3)cc1 | i
O=C(NCCCN1CCOCC1)c1ccc(-c2ccc(N3CCCCCC3)nc2)cc1 | 25µM*
CCNc1c(NC(=O)Nc2ccc(Br)cc2F)c(=O)oc2ccccc12 | i
O=C(CN1CCN(C2CCS(=O)(=O)C2)CC1)N1CC=C(c2ccccc2)CC1 (stereo not drawn) | i
CC1(C(=O)NCCCn2ccnc2)CCCc2cnc(Nc3ccccc3)nc21 (stereo not drawn) | i
Cc1cc(C)c2c(=O)n(CC(=O)N3CCCC(C)C3)c(=O)n(-c3ccccc3)c2n1 (stereo not drawn) | i
CS(=O)(=O)N1CCC(OC2CCN(C(=O)NC3CCCC3)CC2)CC1 | i
Cc1c(CC(=O)NCC2CCCOC2)c2c(n1CC(C)C)CC(C)(C)CC2=O (stereo not drawn) | i
